This is a sample that favours compounds with a hit; in the whole collection about 3.1% have one here.
p53ts 32C kill: qHTS Screen for Compounds that Selectively Target Cancer Cells with p53 Mutations: Cytotoxicity of p53ts Cells at the Permissive Temperature; H1299-p53A138V at 32C, ATP luminescence viability, 24 h; Potency, µM (series often up to 46.1 µM), for inactives: at the top dose activity change, negative = cytotoxicity, most hits filed as cytotoxic; 0.93% of 130,000 active; AID 924, 2007;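 note: 0% = DMSO and -100% = full killing by reference compound; nearly all actives have a fitted effect of over 55% in size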
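Viability by ATPlite luminescence after 24 h compound treatment (up to 46 uM) at the permissive 32C. Cells are H1299 carrying p53 A138V. Scale runs from DMSO basal to 100 uM tamoxifen as full kill; AC50 from Hill fits.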
p53ts 39C tox: qHTS Screen for Compounds that Selectively Target Cancer Cells with p53 Mutations: Cytotoxicity of p53ts Cells at the Nonpermissive Temperature | H1299-p53A138V viability at 39C, ATP luminescence, 24 h | Potency, µM (doses to about 46.1 µM), for inactives: at the top dose activity change, negative = cell killing, usual class: cytotoxic | 1.5% of 130,000 active; note: % is set by controls: 0 for no effect and ±100 for the full control effect; nearly all actives have a fitted effect of over 55% in size
HEK293 cAMP cs: qHTS Assay for Agonists of the Thyroid Stimulating Hormone Receptor: Activators of Intracellular cAMP Concentrations in Parental HEK 293. parental HEK293 CNG cAMP sensor, membrane potential fluorescence. Potency, µM (highest dose often 57.1 µM), without a hit: at the top dose activation, most hits filed as activators. 2.5% of 73,000 active. AID 938, 2007; note: % of control where 0% means no effect; nearly all actives have a fitted effect of over 55% in size
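Counterscreen for endogenous-receptor signalling: CNG-channel HEK 293 cells report cAMP rise by membrane depolarization. After 60 min dye equilibration with 100 uM RO 20-1724, compounds incubated 30 min before bottom-read fluorescence at 590 nm.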
TSHR ag: qHTS Assay for Agonists of the Thyroid Stimulating Hormone Receptor; Potency, µM (doses to about 57.1 µM), for the others: at the highest dose activation, actives largely listed as activators; HEK293-CNG-TSHR cells (CNG channel as cAMP sensor), membrane potential dye, cAMP; Thyrotropin receptor (Homo sapiens), P16473; AID 926, 2007; 0.48% of 73,000 active; active = well fitted activation curve with a large enough effect in the main read-out, with a control signal flat, not every such curve was filed as active; inconclusive = small, poorly fitted or top-dose-only effect, or a change in a side signal; inactive = no such curve, though single readings can be large or run the other way; % of control where 0% means no effect;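 note: the control signal comes from parental cells without the receptor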
Target sequence (P16473 whole entry, looked up): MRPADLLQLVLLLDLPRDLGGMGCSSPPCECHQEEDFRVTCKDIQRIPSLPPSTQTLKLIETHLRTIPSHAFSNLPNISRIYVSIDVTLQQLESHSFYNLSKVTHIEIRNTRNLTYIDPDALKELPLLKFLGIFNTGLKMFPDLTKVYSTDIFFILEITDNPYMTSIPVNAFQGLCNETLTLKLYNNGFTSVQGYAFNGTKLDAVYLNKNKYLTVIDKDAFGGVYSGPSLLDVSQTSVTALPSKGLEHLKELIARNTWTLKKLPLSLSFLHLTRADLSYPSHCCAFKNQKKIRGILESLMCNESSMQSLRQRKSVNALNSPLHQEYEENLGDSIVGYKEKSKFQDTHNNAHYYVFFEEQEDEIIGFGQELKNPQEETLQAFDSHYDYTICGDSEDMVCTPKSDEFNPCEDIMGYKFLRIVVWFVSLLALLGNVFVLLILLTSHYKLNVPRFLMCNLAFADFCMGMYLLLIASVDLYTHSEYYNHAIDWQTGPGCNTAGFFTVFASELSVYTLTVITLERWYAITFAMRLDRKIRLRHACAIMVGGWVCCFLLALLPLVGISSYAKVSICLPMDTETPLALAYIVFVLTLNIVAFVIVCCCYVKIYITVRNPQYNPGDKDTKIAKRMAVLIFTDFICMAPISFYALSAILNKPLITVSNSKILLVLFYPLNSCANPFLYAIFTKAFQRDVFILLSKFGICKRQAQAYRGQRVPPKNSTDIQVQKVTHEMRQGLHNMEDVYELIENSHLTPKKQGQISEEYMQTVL
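HEK 293 cells stably expressing TSHR and a modified CNG channel, with CNG-only parental cells as counterscreen, were preloaded 60 min at room temperature with membrane potential dye containing 100 uM RO 20-1724. Compound exposure was 30 min, and depolarization was read as fluorescence at 590 nm.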
Imprint erasure: qHTS Assay for Compounds that Induce Erasure of Genomic Imprints; mouse ES Peg3-LacZ reporter, beta-gal luminescence, 40 h; Potency, µM (titrated, usually from 60.7 µM), for inactives: at the top dose activity change, positive = activation, actives largely listed as activators; 0.02% of 110,000 active
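Each well holds 300 Peg3LacZ-Neo (maternal) female ES cells incubated 40 h at 37C, 5% CO2. LacZ is measured by BetaGlo luminescence, with AC50 and maximum efficacy derived from dose-response curves.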
IkB sig inh: IkB Signaling. ABC-DLBCL IkBa-CBG/CBR dual luciferase ratio, 4 h; response scale: scaled: untreated 0%, proteasome inhibitor 100%. Potency, µM (highest dose often 57.1 µM), for inactives: at the top dose IkBa stabilization activation. 0.04% of 110,000 active. AID 445, 2006; active = well fitted curve in the direction sought with a large enough effect in the signal ratio, not every such curve was filed as active; inconclusive = small, poorly fitted or top-dose-only effect, or a change in a side signal; the % refers to the signal ratio;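 note: the direction sought is a rising ratio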
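Luminescence ratio of IκBα-fused green versus native red beetle luciferase in OCI-Ly3 cells, 4 h post-doxycycline with compound; red signal alone, scaled from basal (0%) to zero light (-100%), flagged nonspecific or cytotoxic effects.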
* = called active by the depositor; [ ] = dose if it differs, or a comment. Unless noted, calls come from the whole dose curve; as a rule, active = well fitted curve in the direction sought with a large enough effect; inconclusive = small, poorly fitted or top-dose-only effect, or another doubt; inactive = no such curve, though single readings can be large; an effect the other way counts as inactive or inconclusive. Potency is the fitted concentration of half-maximal effect.

`CC(=O)N1CCN(c2ccc(Oc3nc(-c4ccccc4)nc4ccccc34)cc2)CC1` gave p53ts 32C kill -16%, p53ts 39C tox -18%, HEK293 cAMP cs -1%, TSHR ag 25µM*, Imprint erasure -20% and IkB sig inh 0%.
Screening CCOc1ccc(OCC)c(NC(=O)c2cnn(-c3ccc(F)cc3)c2-n2cccc2)c1 returned p53ts 32C kill -8%, p53ts 39C tox -1%, Imprint erasure -8%[10.9 µM] and IkB sig inh -2%.
`CCOC(=O)c1ccc(NS(=O)(=O)c2ccc3c(c2)oc(=O)n3C)cc1` gave p53ts 32C kill 19%, p53ts 39C tox 14%, HEK293 cAMP cs 18%, TSHR ag 3%, Imprint erasure -14% and IkB sig inh 1%.
Screening CCC(c1nnnn1Cc1ccco1)N(Cc1ccccc1OC)Cc1cc2cc(C)ccc2[nH]c1=O (stereo not drawn) returned p53ts 32C kill 9%, p53ts 39C tox 8%, HEK293 cAMP cs inconclusive, TSHR ag inconclusive, Imprint erasure -3% and IkB sig inh inconclusive.
For COc1ccc(-c2onc(C)c2C)cc1S(=O)(=O)Nc1ccc(OC(F)(F)F)cc1 the results were p53ts 32C kill 25%, p53ts 39C tox -15%, Imprint erasure -2%[10.9 µM] and IkB sig inh inconclusive.
For CCCn1c(-c2ccc(F)cc2)nc2c(N3CCN(Cc4nc(OC)cc(OC)n4)CC3)nc(C)nc21 the results were p53ts 32C kill -23%, p53ts 39C tox -18%, HEK293 cAMP cs 16µM*, TSHR ag inconclusive and Imprint erasure -21%.
For CC(=O)O[C@H]1C(=O)[C@]2(C)[C@H]([C@H](OC(=O)c3ccccc3)[C@@]3(O)C[C@H](OC(=O)[C@@H](O)[C@@H](NC(=O)c4ccccc4)c4ccccc4)C(C)=C1C3(C)C)[C@]1(OC(C)=O)CO[C@@H]1C[C@@H]2O the results were HEK293 cAMP cs 1%, TSHR ag 0% and IkB sig inh 2%[11.4 µM].
Screening Cc1cc(-c2nnco2)c(C)n1-c1ccccc1 returned p53ts 32C kill -28%, p53ts 39C tox inconclusive, HEK293 cAMP cs 20µM*, TSHR ag inconclusive, Imprint erasure -14% and IkB sig inh 0%.
For COc1ccc(NC(=O)c2cc(-c3ccc(C)o3)nc3ccccc23)cc1OC the results were p53ts 32C kill -29%, p53ts 39C tox inconclusive, HEK293 cAMP cs 25µM*, TSHR ag inconclusive, Imprint erasure -25% and IkB sig inh inconclusive.
Screening Cn1c(CNc2ccc(Cl)cc2)nc2ccccc21 returned p53ts 32C kill inconclusive, p53ts 39C tox inconclusive, HEK293 cAMP cs -3%, TSHR ag -6%, Imprint erasure -68% and IkB sig inh inconclusive.
`Cc1ccc(-n2[nH]c(C)c(C=Nc3ccc(C)cn3)c2=O)cc1` gave p53ts 32C kill 13µM*, p53ts 39C tox 13µM*, HEK293 cAMP cs 9%, TSHR ag 6%[11.4 µM], Imprint erasure -47% and IkB sig inh 2%.
`c1ccc(-c2cccc(N3CCCC4(CCNCC4)C3)c2)cc1` gave p53ts 32C kill -19%, p53ts 39C tox 13µM*, HEK293 cAMP cs 8%, TSHR ag 1% and IkB sig inh -2%[11.4 µM].
For CCOC(=O)N1CCN(C(=O)c2ccc3c(c2)N(Cc2cc(C)ccc2C)C(=O)c2ccccc2S3=O)CC1 (stereo not drawn) the results were p53ts 32C kill -24%, p53ts 39C tox -28%, Imprint erasure -4%[10.9 µM] and IkB sig inh inconclusive.
`CC(C)=CCC/C(C)=C/COc1c2ccoc2cc2oc(=O)ccc12` gave HEK293 cAMP cs 13µM*, TSHR ag inconclusive and IkB sig inh 1%[11.4 µM].
For Cc1ccc(S(=O)(=O)c2c(C)nn(C(C)(C)C)c2OC(=O)c2ccc(Br)o2)cc1 the results were p53ts 32C kill 10µM*, p53ts 39C tox -21%, HEK293 cAMP cs 3%, TSHR ag 4%, Imprint erasure -25% and IkB sig inh inconclusive.
`COc1ccc(Cn2nnnc2CN(Cc2cc3cc(C)ccc3[nH]c2=O)C2CCCC2)cc1` gave p53ts 32C kill -13%, p53ts 39C tox 9%, HEK293 cAMP cs 25µM*, TSHR ag inconclusive, Imprint erasure 1% and IkB sig inh -1%.
Screening O=C(NC(Cc1cc(=O)[nH]c2ccccc12)C(=O)O)c1ccc(Cl)cc1 (stereo not drawn) returned p53ts 32C kill -2%, p53ts 39C tox -10% and Imprint erasure -6%.
Cc1cccc(N2CCN(c3nnnn3-c3ccccc3)CC2C)c1 (stereo not drawn) was read as p53ts 32C kill 4%, p53ts 39C tox -10%, HEK293 cAMP cs 25µM*, TSHR ag inconclusive, Imprint erasure -14% and IkB sig inh inconclusive.
For Cc1cc(C(=O)CSc2nnc(C3COc4ccccc4O3)n2C)c(C)n1-c1ccc(F)cc1 (stereo not drawn) the results were p53ts 32C kill 7%, p53ts 39C tox 0%, HEK293 cAMP cs 10µM*, TSHR ag inconclusive, Imprint erasure -14% and IkB sig inh inconclusive.
Cc1cc(C)c2c(NC(=O)c3ccccc3Cl)c(C(=O)NCc3ccc(Cl)cc3)sc2n1 was read as p53ts 32C kill inconclusive, p53ts 39C tox 2.5µM*, Imprint erasure -10%[10.9 µM] and IkB sig inh 5%.
CC(C)(CO)Cc1cc(C(C)(C)C)c(O)c(C(C)(C)C)c1 was read as p53ts 32C kill 20µM*, p53ts 39C tox 32µM*, HEK293 cAMP cs inconclusive, TSHR ag inconclusive, Imprint erasure -13% and IkB sig inh inconclusive.
For O=C(CC1NC(=O)NC1=O)Nc1cccc2ccccc12 (stereo not drawn) the results were p53ts 32C kill 4%, p53ts 39C tox 3%, HEK293 cAMP cs 1%, TSHR ag 12%, Imprint erasure -3% and IkB sig inh -3%.
Screening CCCCN(CCCNC(=O)c1cc(Nc2cccc(SC)c2)nc2ccccc12)Cc1ccccc1 returned p53ts 32C kill -16%, p53ts 39C tox 4.5µM*, Imprint erasure -31%[10.9 µM] and IkB sig inh inconclusive.
`Cc1c(O)ccc2c1OCO2` gave p53ts 32C kill -2%[9.22 µM], p53ts 39C tox -5%[9.22 µM], HEK293 cAMP cs -2%[11.4 µM] and TSHR ag -1%[11.4 µM].
Screening COc1ccc(C)cc1Nc1nc(N)c2cc(OC)c(OC)cc2n1 returned p53ts 32C kill 20µM*, p53ts 39C tox 20µM*, Imprint erasure 8%[10.9 µM] and IkB sig inh inconclusive.
`CCCC(=O)Nc1cccc(-c2nc3cc(C)c(C)cc3o2)c1` gave p53ts 32C kill 16µM*, p53ts 39C tox inconclusive, HEK293 cAMP cs 4%[11.4 µM], TSHR ag 6%[11.4 µM], Imprint erasure -45% and IkB sig inh 2%.

Source: PubChem BioAssay (National Center for Advancing Translational Sciences (NCATS))
